Bioassay records as filed in PubChem.
BAZ2B block = inhibitors of human BAZ2B bromodomain; Potency, µM (titrated, usually from 114 µM), inactives show top-dose activity change, negative = inhibition, most hits filed as inhibitors; AlphaScreen BAZ2B-H3K14Ac peptide displacement; Q9UIF8; AID 504333; 360,000 tested, 4.4% active; further: on the % scale 0 is the no-effect control and ±100 the full control effect; nearly all actives have a fitted effect of over 60% in size
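BAZ2B (50 nM) with biotin-H3(5-23)K14Ac peptide (50 nM) in PBS pH 7.4, 0.01% Tween-20, preformed 30 min, then compound 30 min at room temperature; top concentration 110uM. AlphaScreen streptavidin donor/nickel chelate acceptor beads (10 ug/mL final), 20 min dark, signal read.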
HP1b binding inh = blocks HP1-beta chromodomain binding to methylated histone tails | P83916 | AlphaScreen HP1-beta / biotin-H3K9me3 peptide binding | Potency, µM (series often up to 114 µM), inactives show at the highest dose activity change, negative = inhibition, hits mostly inhibitors | 390,000 tested, 0.56% active; further: nearly all actives have a fitted effect of over 70% in size
Target sequence (P83916 whole entry, looked up): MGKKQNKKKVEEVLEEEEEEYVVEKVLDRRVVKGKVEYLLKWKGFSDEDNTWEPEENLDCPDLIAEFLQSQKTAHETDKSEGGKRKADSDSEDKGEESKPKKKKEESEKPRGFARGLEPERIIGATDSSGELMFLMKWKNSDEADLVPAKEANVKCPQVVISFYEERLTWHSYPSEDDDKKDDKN
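AlphaScreen: HP1-beta (50 nM) preformed 30 min with biotin-H3(1-18)K9me3 peptide (50 nM) in PBS pH 7.4, 0.01% Tween-20. Compound added for 30 min at RT, then streptavidin donor/nickel chelate acceptor beads (10 ug/mL) for 30 min.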
JMJD2A Tudor = inhibitors of human JMJD2A Tudor domain; O75164; AlphaScreen JMJD2A-Tudor / H3K4me3 peptide binding; Potency, µM (highest dose often 114 µM), without a hit: at the top dose activity change, negative = inhibition, actives largely listed as inhibitors; 390,000 tested, 4.4% active; AID 504339; further: on the % scale 0 is the no-effect control and ±100 the full control effect; nearly all actives have a fitted effect of over 50% in size
G9a inh = inhibitors of human histone lysine methyltransferase G9a. Q96KQ7. G9a H3K9 monomethylation, AlphaScreen, 2 h. Potency, µM (highest dose often 102 µM), for the others: at the top dose activity, negative = inhibition, hits mostly inhibitors. 350,000 tested, 8.8% active. AID 504332; further: on the % scale 0 is the no-effect control and ±100 the full control effect; nearly all actives have a fitted effect of over 75% in size
Target sequence (Q96KQ7 913-1193 limits assumed): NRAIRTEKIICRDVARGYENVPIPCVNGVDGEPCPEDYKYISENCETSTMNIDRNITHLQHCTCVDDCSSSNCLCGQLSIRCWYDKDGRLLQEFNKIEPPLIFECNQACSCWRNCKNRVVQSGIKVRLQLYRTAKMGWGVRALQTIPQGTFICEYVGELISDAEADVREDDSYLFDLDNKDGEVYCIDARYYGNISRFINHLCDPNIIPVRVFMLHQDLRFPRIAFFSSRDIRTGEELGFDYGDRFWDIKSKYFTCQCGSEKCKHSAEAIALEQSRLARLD
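AlphaScreen read-out: biotin-H3K9 peptide (500 nM) methylation by 20 nM enzyme with 20 uM SAM, 2 h at room temperature after 15 min compound preincubation; anti-monomethyl H3K9 antibody plus donor/acceptor beads, 10 min dark.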
Sfp inh = Sfp phosphopantetheinyl transferase inhibition | Potency, µM, for the others: largest response in the series, negative = inhibition, hits mostly inhibitors | Biochemical Sfp PPTase activity, qHTS | 310,000 tested, 3.5% active;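 further: the enzyme is Sfp with the accession as filed and its product quenches rhodamine fluorescence; 0% = enzyme reaction without inhibitor and -100% = no enzyme wells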
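Buffer: 50 mM Hepes-Na pH 7.6, 10 mM MgCl2, 0.01% Nonidet P-40, 0.01% BSA. Enzyme 15 nM, pre-exposed to compound 15 min; substrates then added and fluorescence change tracked over 30 min.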
The depositor's hits bear a star; ? = inconclusive; . = no result given; ! = not active in a repeat; [ ] = dose if it differs, or a comment. This is a sample that favours compounds with a hit; in the whole collection about 12% have one here. The call rests on the fitted dose curve; in most records, active means well fitted curve in the direction sought with a large enough effect; inconclusive means small, poorly fitted or top-dose-only effect, or another doubt; inactive means no such curve, though single readings can be large; an effect the other way counts as inactive or inconclusive. Potency means the concentration at half of the fitted maximal effect.

SMILES	BAZ2B block	HP1b binding inh	JMJD2A Tudor	G9a inh	Sfp inh
CCN(C)C(=O)Oc1cccc([C@H](C)N(C)C)c1	.	.	.	-1%[12.7 µM]	-4%
COc1ccc(-c2ccc(-c3nc4c(c(=O)[nH]c(=O)n4Cc4ccccc4)n3C)o2)c([N+](=O)[O-])c1	?	2%	-17%	?	10µM*
COCCn1c(C)cc(O)c(C(c2ccccc2)N2CCN(c3ccccc3F)CC2)c1=O (configuration not stated)	?	32%[57 µM]	-3%	?	.
Cc1onc(-c2ccccc2)c1C(=O)N1CCN(c2ccc([N+](=O)[O-])cc2)CC1	.	-6%	-34%	.	.
COc1cccc(N=Nc2ccc(O)c3ncccc23)c1	7.9µM*	?	18µM*	10µM*	12%
Cc1ccc(C(=O)Nc2cccc(C(O)c3ccccc3)c2)cc1 (configuration not stated)	.	18%	-8%	.	.
Cc1ccc(N2CCN(C(=S)c3ccc(-c4cccc([N+](=O)[O-])c4)o3)CC2)cc1	?	?	?	8.9µM*	14µM*
CC1CCCN(CC(O)COc2ccc(Cl)cc2)C1 (configuration not stated)	1%	7%	-5%	9%[2.33 µM]	-6%
Cn1c2cc(C=O)sc2c2cnn(Cc3ccccc3F)c(=O)c21	.	.	-18%	.	.
CN(CCOc1ccc(Cl)cc1)C(=O)CN1C(=O)NC2(CCCC2)C1=O	-25%	14%	-23%	?	.
CSc1ncccc1C(=O)OCC(=O)NC1CC1	2%	15%	-8%	-4%	.
CC(C)C(NS(=O)(=O)c1cccc2cccnc12)C(=O)Nc1ccc(OC(F)(F)F)cc1 (configuration not stated)	-19%	56%	-15%	-15%[59 µM]	.
CC(C)(C)c1ccc(O)c(O)c1	-8%	?	13µM*	9%[0.501 µM]	.
COc1cc(/C=C/C(=O)OCC(=O)NCc2ccco2)ccc1OC(F)F	-27%	3%	-17%	40µM*	-14%
CCOC(=O)C1=C(C)NC(=S)NC1c1ccc(-c2ccc(Cl)cc2)o1 (configuration not stated)	-37%	17%	-35%	?	14µM*
O=C(c1ccc([N+](=O)[O-])o1)N1CCN(c2nc3c(Cl)cccc3s2)CC1	?	-17%	?	35µM*	.
O=C(NCCc1ccc(Cl)cc1)c1cnc2n(c1=O)CCS2	11%	23%	-21%	45µM*	7%
Cc1ccc(-n2nc3c(N4CCC(C(=O)NC5CCC(C)CC5)CC4)nnc(C)c3c2C)cc1 (configuration not stated)	-2%	8%	-22%	-1%[59 µM]	.
CCCN(C(=O)CSCc1c(C)noc1C)c1c(N)n(Cc2ccccc2)c(=O)[nH]c1=O	3%	-14%	-15%	45µM*	.
NCCNS(=O)(=O)c1ccc(Cl)c2ccncc12	.	.	.	.	-9%
Cc1ccc(Cl)cc1NC(=O)Cn1c(=O)oc2cc(S(=O)(=O)N3CCCC3)ccc21	0%	9%	-18%	6%[59 µM]	.
CSc1nsc(SCC(=O)Nc2ccccc2C(=O)O)n1	?	36%	?	7.9µM*	-45%
O=S(=O)(c1ccccc1)N1CCC2(CC1)CN(c1ncccn1)C2	.	.	.	5%[12.7 µM]	-10%
Nc1nc(CN2CCCCCC2)nc(Nc2ccccc2)n1	10µM*	13%	20µM*	?	-13%
CN1OC[C@@H]2CN(C(=O)CCc3ccccc3)[C@H](c3cccc(-c4ccc(C#N)cc4)c3)C[C@@H]21	.	31%	-16%	.	.
SMILES	BAZ2B block	HP1b binding inh	JMJD2A Tudor	G9a inh	Sfp inh
CCOc1ccc(-c2nc(CSCC(=O)N3CCN(c4cccc(OC)c4)CC3)c(C)o2)cc1	?	?	56µM*	?	-5%
Cc1ccc2nc3sc(C(=O)N4CCCc5ccccc54)c(N)c3cc2c1	4%	17%	-35%	3.2µM*	22%
O=C(CSc1ncnc2c1oc1ccccc12)NCc1ccco1	50µM*	4%	-32%	14µM*	28µM*
Cc1ccc(CNC(=O)CC(C)S(=O)(=O)c2ccc3c(c2)NC(=O)CO3)cc1 (configuration not stated)	-2%	40%	-2%	0%	10%
Cc1c(Cl)cccc1NC(=S)Nn1cnnc1	?	-16%	-28%	8.9µM*	22µM*
COc1ccc(N/N=C(\C#N)C(N)=O)cc1	-5%	-14%	-34%	8.9µM*	1%
Oc1[nH]c2ccccc2c1N=Nc1nc(Nc2ccccc2)nc(N2CCOCC2)n1	?	34%	-11%	-37%	16µM*
Cc1cccc2cc(C#N)c(SCC#N)nc12	1%	10%	-32%	25µM*	-1%
c1ccc2c(c1)nc(-c1ccncc1)n2CCNc1nc(CN2CCCCC2)cs1	-36%	38%	-9%	50µM*	-20%
CCn1ccnc1CN(C)Cc1cn(-c2cccc(C)c2)nc1-c1cccc(F)c1	35µM*	?	50µM*	11µM*	45µM*
O=C(CN1C(=O)COc2ccccc21)c1ccc(Cl)cc1	9%	76%	-12%[57.1 µM]	14%	-1%
CCc1cc(-c2[nH]ncc2-c2ccc3c(c2)OCO3)c(O)cc1O	32µM*	?	32µM*	?	13%
CNCCNS(=O)(=O)c1cccc2cnccc12	.	.	.	30µM*	0%
COc1ccc(C(=O)OC(C)C(=O)NC2CCCCC2C)cc1S(=O)(=O)N1CCOCC1 (configuration not stated)	-7%	29%	0%	79µM*	.
CN1CCN(CCCN2c3ccccc3Sc3ccc(C(F)(F)F)cc32)CC1	35µM*	?	?	16µM*!	?
Cc1ccc(-n2nc(C)c3nc(CCC(=O)Nc4cccc(C)c4C)c(=O)n(C)c32)cc1	-10%	17%	1%	-4%[12.7 µM]	.
CCc1ccc(OCC(=O)N/N=C\c2ccco2)c([N+](=O)[O-])c1	45µM*	?	?	-12%[59 µM]	-7%
O=C1CC(Sc2ccc(Cl)cc2)C(=O)N1Cc1ccncc1 (configuration not stated)	-4%	68%	3%	.	7%
CCc1cc[n+](-c2nc([O-])sc2C=O)cc1	-35%	31%	-18%[11.4 µM]	?	50µM*
COC(=O)c1ccccc1SCC(=O)Nc1ccc(N2CCOCC2)cc1	-25%	-5%	-21%	79µM*	2%
Cc1cccc(-n2c(Cc3ccccc3)n[nH]c2=S)c1	-20%	2%	32µM*	22µM*	7%
COc1ccc(CNC(=O)CCc2c(C)c3cc4c(C)c(C)oc4cc3oc2=O)cc1	-13%	-6%	-36%	-31%[59 µM]	.
O=c1cc(-c2ccc(O)c(O)c2)oc2c1ccc1ccccc12	?	25%	-33%	?	.
